# Experimental data as given in ChEMBL document CHEMBL4513216, “Probing the Open Global Health Chemical Diversity Library for Multistage-Active Starting Points for Next-Generation Antimalarials” (ACS Infect Dis, 2020).
# About 8,600 (12%) of roughly 69,000 compounds showed an effect of 50% or more. The sample as a whole holds a higher share of strong results than the screen did.
# Test system: Plasmodium berghei
# Test: Screen against P. berghei liver stage (PbLuc), transformed with Luciferase, at 10uM
# Format: functional, HepG2
# Settings: tested at 10 uM
row,Structure (SMILES),INHIBITION [%]
1,CNC(=O)[C@@H]1CCO[C@@H]2CCN(C3CCOCC3)C[C@@H]21,-46.9
2,O=C(C1CCCC1)N1CCC2(CC1)COCCN2CC1CC1,39.1
3,O=C(NCc1cccs1)[C@H]1CO[C@H]2CCN(C3CCCC3)C[C@H]2C1,17.7
4,O=C(NCc1ccccn1)[C@]12COC[C@H]1CN(Cc1cccnc1)C2,-17.2
5,Cc1ccc2cc(C(=O)N3CCC(Nc4cccnn4)CC3)[nH]c2c1,21.6
6,Cc1cnc(N)c(C(=O)C2CCN(C(=O)c3cnc(C)cn3)CC2)c1,-20.2
7,CCOCC(=O)NC1(c2cccc(Cl)c2)CC1,57.3
8,CCc1c(C(=O)O)nnn1-c1cccc(C)c1C,6.09
9,CC(=O)N1CCCC1CCc1ccnc(-c2cncnc2)c1 (stereo unspecified),27.45
10,CC(C)COCC(NC(=O)c1cc[nH]n1)c1ccco1 (stereo unspecified),53.8
11,CC(Nc1cnn(C)c(=O)c1Cl)c1ccc(F)cc1 (stereo unspecified),65.9
12,N#Cc1ccc(NCC(=O)Nc2ncn(Cc3cccnc3)n2)cc1,72.3
13,CCc1ncc2c(n1)CN(CC(=O)Nc1cc(C)on1)CC2,-7.31
14,CC(C)C[C@H](N)COc1cccc(F)c1Oc1ccccc1,48
15,CSCC(=O)N1CCCN(c2ccccc2C)CC1,84.5
16,Cc1cc(N2CCOC(C)(C(=O)N(C)C)C2)ncn1 (stereo unspecified),37.8
17,CC(=O)NCC(=O)N1CCN(CC2CC2)c2ncccc2C1,27.9
18,COCCO[C@H]1CCN(C(=O)c2ccc[nH]2)[C@H]1Cc1ccncc1,42.6
19,COc1ccc(C(=O)N2CCC(Nc3cccnn3)CC2)c(F)c1,-32
20,CN1CCN(C(=O)c2cc(C#N)cs2)c2ccccc2C1,-91.4
21,COCCN1CCO[C@H]2CCN(C(=O)c3cccs3)CC[C@@H]21,-18.3
22,FC(F)(F)COCCN1CCN(c2ccc3nncn3n2)CC1,38.8

row,Structure (SMILES),INHIBITION [%]
1,CCC(=O)N1CCCC(C(=O)c2cnn(-c3ccc(F)cc3)c2N)C1 (stereo unspecified),56.3
2,CCC(CNC(=O)Cc1c(C)noc1C)N1CCCC1 (stereo unspecified),57.3
3,CCS(=O)(=O)N(C)C1CCN(C(=O)c2ccc(Cl)cc2)CC1,47.4
4,Cc1ncsc1C(=O)N1CCN(Cc2ccccc2)CC1C (stereo unspecified),23.8
5,CN(C)CCN1CCN(C)C2(CCN(c3nccs3)CC2)C1=O,17.2
6,Cc1cc(C(=O)N2CCCCC2c2nc3cc(F)ccc3[nH]2)no1 (stereo unspecified),4.97
7,Cc1cc(CN(C)C(=O)NC(C)Cc2ccco2)no1 (stereo unspecified),34.2
8,COc1cccc(OC)c1-c1ccnc2cc(CC(=O)NC(C)C)nn12,54.5
9,CS(=O)(=O)N1CC2(CCN(C3COC3)C2)Cc2ccccc21 (stereo unspecified),55.7
10,CC(=O)N1CCCN(C(C(=O)O)c2ccccc2OC(F)(F)F)CC1 (stereo unspecified),15.2
11,Fc1ccccc1CN1CCC(c2noc(-c3ccccn3)n2)CC1,-23.4
12,CCCNCc1cc2c(C)cc(C)cc2n2c(=O)n(C)nc12,33
13,O=C1[C@H]2CN(S(=O)(=O)C3CC3)C[C@H]2CN1Cc1cccnc1,15.4
14,O=C(Nc1ccc(F)cc1)N1C[C@@H]2C[C@H](C(=O)N3CCOCC3)[C@H](C1)O2,1.58
15,CC(C)c1cc(N2CCC[C@H](N)C2)n2nccc2n1,13
16,CC(NC(=O)C1CC1)c1cc(O)nc(-c2cccnc2)n1 (stereo unspecified),10.3035
17,O=C(CN1CCCC(Cn2cncn2)C1)NCc1ccccc1F (stereo unspecified),19.4
18,Cc1nc(CN2CCc3ncnc(C4CCOC4)c3CC2)cs1 (stereo unspecified),-33
19,CCNC(=O)C1CCN(c2cc(-c3ccccc3)nc3cc(C)nn23)C1 (stereo unspecified),56.5
20,COCCO[C@H]1CCN(Cc2cccs2)[C@H]1Cc1cccnc1,32.7
21,Cn1cc(C(=O)NC[C@@H]2OC[C@H]3CN(S(C)(=O)=O)CC[C@H]32)cn1,18.5
22,Cc1ccc(C(CNCc2nccn2C)N2CCOCC2)s1 (stereo unspecified),47.4

row,Structure (SMILES),INHIBITION [%]
1,Cc1ccc(Oc2ncccc2C(=O)O)c(C)c1,-16.2
2,Cc1ccc(C(=O)N2CCCS2(=O)=O)cc1Cl,21.1
3,Cc1occc1C(=O)N1C[C@@H](C(=O)NCc2ccco2)C[C@H]2OCC[C@H]21,32.2
4,CCO[C@H]1CO[C@@]2(CCCN(S(=O)(=O)c3ccccc3)C2)C1,23.9
5,Cc1csc([C@@H]2C[C@@H]3CCN(Cc4cc(C)on4)C[C@H]3O2)n1,26.7
6,Cc1cccc(-c2nccnc2C2CCCN(C)C2)c1 (stereo unspecified),16.105
7,Cc1cc(C)n(CC2CN(CCOc3ccccc3F)CCO2)n1 (stereo unspecified),9.14
8,OCc1cc(C2CCCN2c2ncccn2)n[nH]1 (stereo unspecified),12.27
9,Cc1cccc(C(=O)N2CCCSCC2CN2CCCC2)c1 (stereo unspecified),-19.7
10,Cc1nc(N2CCCC2)ncc1-c1cc(O)nc(N2CCN(C)CC2)n1,20.1
11,c1cncc(CN2Cc3nccn3CC(Cn3cncn3)C2)c1 (stereo unspecified),5.41
12,CSc1ccc(CN(CCO)Cc2nccn2C)cc1,43.9
13,CCn1ncc2c1C(COC)CN(Cc1ccsc1)C2 (stereo unspecified),62.6
14,CNC(=O)c1cn[nH]c1C1(C)CCCN(Cc2ccccn2)C1 (stereo unspecified),17.1
15,CN(C)CC(=O)N1CCCCC1c1nc(N)ncc1-c1ccccc1 (stereo unspecified),12.3
16,Cc1nc(C2CCCNC2)nc2c1CCCN2Cc1ccccn1 (stereo unspecified),11.8
17,Cc1noc(C)c1CN1CCOC(CNc2cccnn2)C1 (stereo unspecified),-7.35
18,CN1CCN(C2CCN(CCOc3ccc(C#N)cc3)CC2)C1=O,41.5
19,Cc1cccc(-c2nccnc2C2CCN(C)CC2)c1C,54.5
20,COCC1Cn2nnc(-c3cnn(C)c3)c2CN1Cc1ccsc1 (stereo unspecified),33.4
21,Cc1nn(C)c(C)c1OCC(=O)NCC(O)c1ccccc1F (stereo unspecified),57.5
22,COCC(=O)N1CC[C@H]2[C@H]1CCN2CC(C)C,52.6
